Results on 29 molecules are retold here after PubChem BioAssay AID504942 (Broad Institute, 2011).

Measured potencies and affinities stand elsewhere. Calls of active or inactive are those of the source. The rule behind the calls is not given here.

The nature of this experiment: toxicity to human HeLa cells – cell-based, 48 h, plate reader, cherry-picks, cytotoxicity control, dose response (AID 504942). Conditions: series mostly up to 38 µM.
Consider `O=S1(=O)CCOC[C@H](c2ccccc2)N1Cc1cccc(Cl)c1`, for which the molecule was called inactive.
As for `CCNC(=O)COc1ccc2ccccc2c1`, the outcome was inactive.
As for `Cc1cc(NC(=O)c2cc([N+](=O)[O-])ccc2Cl)no1`, the molecule was classed as inactive.
For `CC(C)CCNC(=O)c1cccc(Cl)c1` the value was “inactive”; for `O=[N+]([O-])c1ccc(-c2cccnc2)cc1`, “inactive”.
On to `COc1ccc(N2CCN(C(=O)c3ccc(Br)o3)CC2)cc1`, for which the outcome was inactive.
Consider `O=CNC1(c2ccccc2)CCCCC1`, for which the molecule was called inactive.
With `CCOc1ccc(-n2cccc2C=O)cc1` the entry was “inactive”; with `CCOC(=O)/C=C(\C)Sc1cc(=O)oc2ccccc12`, “inactive”.
With `O=C(NC1CCCC1)c1cccc(Cl)c1`, the outcome was inactive.
As to `CCOC1=CC(=O)OC(c2ccccc2)C1` (centres undefined), the result was inactive.
Take `Clc1cccc(CNCCCSc2ncccn2)c1`: the call was inactive.
Consider `COC(=O)c1cc(-c2ccc(Br)cc2)on1`, for which the outcome was inactive.
As for `Cc1cccc(NC(=O)Nc2cc(C)on2)c1`, the call was inactive.
`O=C(/C=C/c1cccs1)c1cc(Cl)ccc1O`: the result was inactive.
For `Cc1ccc2scc(CN3CCCC3)c2c1` the value was “inactive”; for `N#CC(c1ccc(Cl)nn1)c1ccc(Cl)cc1Cl` (centres undefined), “inactive”.
`N#Cc1cc([N+](=O)[O-])ccc1N1CCCC1`: the outcome was inactive.
For `COc1ccc(/C=C/C(=O)c2ccoc2)cc1` the value was “inactive”; for `O=C(c1cccc([N+](=O)[O-])c1)N1CC2C3C=CC(C3)C2C1` (centres undefined), “inactive”.
For `COc1ccc(CNCc2cccc(Cl)c2)cc1`, the result was inactive.
In the case of `CO/N=C/c1cn(-c2ccc(Cl)cc2)nn1`, the call was inactive.
For `O=C(NC1CCCC1)c1cc(Cl)ccc1[N+](=O)[O-]` the value was “inactive”; for `N#Cc1cc(-c2ccccc2)cnc1Cl`, “inactive”; for `COc1ccccc1C(C#N)c1cccc(Cl)n1` (centres undefined), “inactive”.
As to `CCOC(=O)c1cnc(-c2ccccc2)nc1N`, the call was inactive.
Regarding `Clc1ccc2scc(CN3CCCCC3)c2c1`, the molecule was classed as inactive.
In the case of `Cn1cccc1C(C#N)c1ccccc1C#N` (centres undefined), the result was inactive.
`Cc1cc(NC(=O)c2c(F)c(F)c(F)c(F)c2F)no1`: the result was inactive.
